Measurements as given in PubChem BioAssay.
The source made the active and inactive calls.

Columns and labels:
[1] = compound effects on lung adenocarcinoma cell viability – A549, calcein-AM fluorescence, 48 h, basal, profiling panel (AID 1162); details: higher = more signal
[2] = compound effects on differentiated 3T3-L1 adipocyte viability – cell-based, 3T3-L1 adipocytes, calcein-AM fluorescence, 48 h, basal, profiling panel (AID 1163); details: 3T3-L1 adipocytes viability, higher = more signal
[3] = compound effects on hepatocellular carcinoma cell viability – HepG2, calcein-AM fluorescence, 48 h, basal, profiling panel (AID 1164); details: higher = more signal
[4] = compound effects on multiple myeloma cell viability – MM1S, calcein-AM fluorescence, 48 h, basal, profiling panel (AID 1165); details: higher = more signal;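 further: viability of MM1S multiple myeloma cells under basal unstimulated conditions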
[5] = calcein-AM signal in unstimulated myeloma cells – cell-based, calcein-AM fluorescence, 48 h, PK04 Diversity Set, profiling panel (AID 1166); details: RPMI8226 myeloma viability, higher = more signal;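 further: cells grown under basal conditions without added stimulus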
[6] = JC-1 mitochondrial signal, unstimulated HepG2 cells – cell-based, JC-1 fluorescence, 24 h, 100 nL compound, profiling panel (AID 1167); details: HepG2 mitochondrial potential, higher = more signal
[7] = JC-1 mitochondrial signal, unstimulated adipocytes – cell-based, JC-1 fluorescence, 3T3-L1 adipocytes, 24 h, 100 nL compound, profiling panel (AID 1168); details: JC-1 mitochondrial fluorescence, higher = more signal, called active from +8 up or from −8 down
[8] = JC-1 mitochondrial signal, unstimulated myeloma cells – cell-based, JC-1 fluorescence, RPMI8226, 24 h, 100 nL compound, profiling panel (AID 1169); details: JC-1 mitochondrial potential fluorescence, higher = more signal
[9] = JC-1 mitochondrial signal, unstimulated MM1S myeloma – cell-based, JC-1 fluorescence, 24 h, 100 nL compound, profiling panel (AID 1170); details: MM1S mitochondrial potential, higher = more signal
[10] = resazurin metabolic signal in A549 cells – cell-based, resazurin fluorescence, 24 h, PK04 Diversity Set, profiling panel (AID 1171); details: A549 viability, higher = more signal, called active from +8 up or from −8 down
Further: test concentration not given here.

SMILES	z-score [1]	z-score [2]	z-score [3]	z-score [4]	z-score [5]	z-score [6]	z-score [7]	z-score [8]	z-score [9]	z-score [10]
CO[C@@H]1COC(=O)CC=C[C@@H](C)[C@@H]2C=C[C@@H](O)[C@@H](COC(=O)CC=C[C@H]1C)O2	0.852	0.572	1.4	0.349	1.01	1.33	0.95 (inactive)	-1.01	1.48	-0.299 (inactive)
CO[C@H]1COC(=O)[C@H](C)NC(=O)[C@@H](C)COC(=O)CC=C[C@@H]1C	-0.0101	0.0176	-0.368	-0.303	0.693	-0.176	-1.32 (inactive)	-0.282	-0.863	-0.162 (inactive)
CN1C(=O)C2C(C1=O)C1C=C(CCCO)C2C(c2ccc(CN3CCCC3)cc2)N1C (stereo not given)	-0.259	0.617	-0.94	0.312	-1.55	0.48	-0.319 (inactive)	-0.667	0.287	-1.1 (inactive)
COC(=O)[C@H](C)NC(=O)CCC1CC(OC(=O)NCCc2ccc(F)cc2)CC2(CCCC(COC(=O)NCCc3ccc(Cl)cc3)O2)O1 (stereo not given in full)	0.98	-0.154	0.649	-1.14	-0.227	0.341	0.313 (inactive)	0.437	-0.324	0.544 (inactive)
CC(C)(C)N1CC=CC23O[C@@H]4C=CCCOC(=O)C4[C@H]2C(=O)N(CCCCCO)[C@@H]3C1=O (stereo not given in full)	-0.415	0.231	2.16	1.87	0.227	0.705	0.18 (inactive)	0.117	-0.29	0.0951 (inactive)
CC(C)NC(=O)[C@@]1(C)c2ccccc2C(=O)N(Cc2cc(F)cc(C(F)(F)F)c2)[C@H]1c1ccc(CO)cc1	0.0549	-0.866	-0.135	-0.0517	0.223	0.863	-0.327 (inactive)	0.102	-0.542	0.166 (inactive)
COC(=O)C1=C(C)N(Cc2ccccc2)[C@]23O[C@](C(=O)OC)(C(=O)N2[C@@H]1c1ccccc1)[C@H]1CCOC(=O)[C@H]13	0.589	0.109	-0.21	0.0449	-0.808	0.74	0.642 (inactive)	-0.139	-0.0135	0.516 (inactive)
O=C1[C@H]2[C@H]3[C@H](O)[C@H](O)CC(=NOCc4ccccc4)[C@H]3CC[C@H]2C(=O)N1c1ccc(F)cc1F	0.213	0.118	-0.196	0.772	0.471	0.577	0.918 (inactive)	0.305	-0.801	-0.0399 (inactive)
CO[C@H]([C@@H](C)[C@H](OC)c1ccccc1)[C@H](C)[C@@H](OC)[C@H](C)C(C)=O	1.29	-0.305	0.278	0.48	-0.345	0.0892	1.16 (inactive)	-0.141	0.692	-0.0733 (inactive)
CCCC=C(CCC)[C@@H](NC(=O)c1ccc(-c2ccccc2)cc1)c1ccc(C(=O)OC)cc1	-1.34	-1.51	-0.166	-0.116	-1.62	-3.18	0.393 (inactive)	-0.834	-1.29	0.747 (inactive)
COc1ccccc1CN1C(=O)c2ccccc2[C@@]2(Cc3ccccc3N(C(C)C)C2=O)[C@@H]1c1ccc(CO)cc1	0.212	0.423	1.29	-0.19	0.931	0.881	0.576 (inactive)	0.563	0.374	-1.64 (inactive)
CC(C)CON=C1C[C@@H](O)[C@@H](O)[C@@H]2[C@@H]3C(=O)N(C[C@@H]4CCCO4)C(=O)[C@@H]3CC[C@H]12	-0.31	-0.528	-0.222	0.12	-0.259	-0.637	-1.27 (inactive)	0.347	0.0335	0.322 (inactive)
COC(=O)CC=C[C@H](C)[C@@H](OCc1ccccc1Br)C(C)C	0.921	0.0901	1.34	0.426	0.736	0.744	0.319 (inactive)	0.00667	-0.822	-0.307 (inactive)
C[N+](C)(C)CCCCCCNC(=O)[C@@H]1C[C@@H]2C(=O)N3CCC[C@H]3C(=O)N2[C@@H]1c1cccc(OCCO)c1	-0.465	-0.0317	-1.92	0.826	0.844	-1.08	0.217 (inactive)	-0.00411	-1.03	1.12 (inactive)
CC(C)C[C@@H]1NC(=O)[C@H]2C[C@@H](C(=O)O)[C@@H](c3ccc(O)cc3)N2C1=O	0.48	0.0559	0.111	-2.7	0.25	1.27	-0.0304 (inactive)	0.433	-0.0341	-0.0496 (inactive)
O=C(CS)NCCCCCNC(=O)[C@H]1C[C@H]2C(=O)N3CCC[C@H]3C(=O)N2[C@H]1c1cccc(OCCO)c1	0.631	-0.367	0.432	-0.0388	-0.198	2.21	0.0249 (inactive)	-0.736	-0.419	0.477 (inactive)
CCCNC(=O)OC[C@H]1O[C@H](CCON=C[C@@H](OC)[C@H](C)C=CCC(=O)OC)C=C[C@@H]1Oc1ccc(OC)cc1	0.0666	0.764	0.97	-0.902	0.122	-0.12	-0.277 (inactive)	0.0719	-0.118	1.2 (inactive)
CCN1C(=O)[C@H]2[C@H]3[C@H](O)C=CC(=O)[C@@H]3CC[C@H]2C1=O	0.331	0.368	0.733	-0.434	0.197	0.234	-0.661 (inactive)	-0.408	1.5	0.459 (inactive)
CO[C@@H]1COC(=O)[C@@H]2CCCN2C(=O)[C@@H](C)COC(=O)[C@H](COCc2ccccc2)NC(=O)CC=C[C@H]1C	-0.427	0.169	-1.5	-0.329	-0.0455	-0.152	-1.02 (inactive)	-0.156	-0.683	-0.366 (inactive)
COCC(=C=CC[C@@H](O)c1ccccc1OCCO)CCO	1.31	0.177	0.792	0.699	0.551	0.429	0.432 (inactive)	-0.631	0.918	0.675 (inactive)
COc1ccc(OC[C@H]2Cc3c(-c4ccccc4)nc4c(c3CO2)CN(CCOc2ccccc2)CC4)cc1	0.823	1.04	0.562	-2.69	-1.81	3.51	0.367 (inactive)	-0.177	0.656	-0.634 (inactive)
C=CC[C@@H]1C=C[C@H](ON=C2c3cc(OC)ccc3O[C@H](c3cccc(OC)c3)[C@H]2O)[C@@H](CO)O1	0.27	-0.855	0.925	0.334	-0.0859	-1.45	0.704 (inactive)	-0.148	-1.12	-1.25 (inactive)
O=C1C[C@@H](O)[C@@H](O)[C@@H]2[C@@H]3C(=O)N(c4cccc(Oc5ccccc5)c4)C(=O)[C@@H]3CC[C@@H]12	0.494	-0.202	-0.323	0.309	-0.0677	-0.0107	0.615 (inactive)	0.54	0.531	-0.187 (inactive)
C[C@@H]1C=CCC(=O)OC[C@H](C)C(=O)OC[C@H]2O[C@H]1C=C[C@H]2O	0.145	-0.261	-0.139	-1.42	-0.595	0.482	0.36 (inactive)	-0.103	-0.314	0.172 (inactive)
C[C@@H](c1ccccc1)N1C(=O)[C@H]2[C@H]3[C@H](O)[C@H](O)CC(=NOC[C@@H](O)COCc4ccco4)[C@@H]3CC[C@H]2C1=O	0.0517	-0.837	-0.78	0.0485	-0.873	-0.794	-0.519 (inactive)	-0.287	-0.542	-0.428 (inactive)
CC(=O)OC[C@H]1O[C@@H](ON=C(C)CCN2CCc3nc(-c4ccccc4)c(-c4ccccc4)cc3C2)[C@H](OC(C)=O)[C@@H](OC(C)=O)[C@@H]1OC(C)=O	-0.21	0.565	0.69	-0.0213	-0.162	1.11	-1.19 (inactive)	-0.522	0.231	-0.282 (inactive)
